Measured values taken from PubChem BioAssay (Tox21).
Inconclusive results are not listed. A call without a number means that no potency is given here. Active and inactive are the calls of the source. Calls come from the whole dose curve; as a rule, active = well fitted curve in the direction sought with a large enough effect in the repeat runs; inconclusive = weak or mixed curves; inactive = no such curve, though single readings can be large; an effect the other way counts as inactive or inconclusive.

experiment: qHTS RealTime-Glo MT Cell Viability Assay in HEK293 cells - 8 hour (AID 1224887); conditions: RealTime-Glo luminescence; series mostly up to 76.8 µM; note: top concentration of the series differs between compounds; nearly all actives have a fitted effect of over 50% in size
Summary of the method: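 HEK293 + NanoLuc + prosubstrate, 600 cells/well; 5 h, 37 C/5% CO2; compound 23 nL in DMSO by pintool; 37 C; luminescence read at 0, 8, 16, 24, 32 and 40 h time points.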

| Structure (SMILES) | activity change, negative = cytotoxicity | Potency |
| --- | --- | --- |
| Nc1ccc(/C=C/c2ccc(N)cc2S(=O)(=O)O)c(S(=O)(=O)O)c1 | 0.0792% [at 0.29 µM] (inactive) | – |
| CC(C)C(=O)c1ccccc1 | – | inactive |
| C=CC(C)(O)CC/C=C(\C)CC (centres undefined) | – | inactive |
| C=C(C)C(=O)OC | – | inactive |
| O=S1(=O)CCCC1 | – | inactive |
| CO/N=C(/C(=O)N[C@@H]1C(=O)N2C(C(=O)O)=C(Cn3nnc(C)n3)CS[C@H]12)c1csc(N)n1 | – | inactive |
| NC(=O)NC(=O)Cc1ccccc1 | – | inactive |
| C=C(C)[C@@H]1CC[C@@H](C)C[C@@H]1O | – | inactive |
| OC[C@@H](O)[C@H](O)[C@@H](O)[C@@H](O)CO | – | inactive |
| CCC(C)(CCC(C)C)C(=O)[O-].CCC(C)(CCC(C)C)C(=O)[O-].[Zn+2] (centres undefined) | – | inactive |
| O=C(COCCOCCOCC(=O)Nc1c(I)cc(I)c(C(=O)O)c1I)Nc1c(I)cc(I)c(C(=O)O)c1I | – | inactive |
| CN=C(NC#N)NCCSCc1csc(N=C(N)N)n1 | – | inactive |
| C=C[Si](C)(C)O[Si](C)(C)C=C | – | inactive |
| NC(=O)C1(N2CCCCC2)CCN(CCCC(=O)c2ccc(F)cc2)CC1 | – | inactive |
| O=S(=O)(O)CCO | – | inactive |
| CCN(CC)C(=O)C1CN2CCc3cc(OC)c(OC)cc3C2CC1OC(C)=O (centres undefined) | – | inactive |
| CC(=O)OC(C)(C)Cc1ccccc1 | – | inactive |
| O=c1[nH]c(=O)c2[nH]c(=O)[nH]c2[nH]1 | 9.35% [at 6.97 µM] (inactive) | – |
| N#CCCOCCOCCC#N | – | inactive |

| Structure (SMILES) | activity change, negative = cytotoxicity | Potency |
| --- | --- | --- |
| Cc1cccc(C(=O)O)c1[N+](=O)[O-] | – | inactive |
| C=CCOc1c(Br)cc(C(C)(C)c2cc(Br)c(OCC=C)c(Br)c2)cc1Br | – | inactive |
| CCCCCCCCOC(C)=O | – | inactive |
| CCC1Nc2cc(Cl)c(S(N)(=O)=O)cc2S(=O)(=O)N1 (centres undefined) | – | inactive |
| C=CCOCC(CO)(COCC=C)COCC=C | – | inactive |
| C=CCOCC(O)CCl (centres undefined) | – | inactive |
| O=C1OC(=O)c2cc(Oc3ccc4c(c3)C(=O)OC4=O)ccc21 | – | inactive |
| Cc1cc(O)c2c(c1)C(=O)c1cccc(O)c1C2=O | – | inactive |
| CO[Si](CCCS)(OC)OC | – | inactive |
| CCCCC(CC)COC(=O)c1ccccc1 (centres undefined) | – | inactive |
| CC(C)SCc1ccco1 | – | inactive |
| CCNC(=O)NCCCOc1cccc(CN2CCCCC2)c1 | – | inactive |
| CCOC(=O)CC#N | – | inactive |
| CCC(=O)c1ccc(O)cc1 | – | inactive |
| CCCCCC1CCCC(=O)O1 (centres undefined) | – | inactive |
| Cc1cc(C)cc([N+](=O)[O-])c1 | – | inactive |
| CCC(C)N (centres undefined) | – | inactive |
| CC(C)c1ccccc1O | – | inactive |

experiment: A CellTox Green Cytotoxicity Assay to monitor cytotoxicity in HEK293 cells - 16 hour (AID 1224888); conditions: CellTox Green fluorescence; series mostly up to 76.8 µM; note: nearly all actives have a fitted effect of over 35% in size
Summary of the method: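 Tox21 screen in HEK293: membrane-impermeant cyanine dye fluoresces on binding dead-cell DNA; compound pinned 5 h post-seeding, plates held at 37 C, signal read repeatedly through 40 h.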

| Structure (SMILES) | activity change | Potency |
| --- | --- | --- |
| Nc1ccc(/C=C/c2ccc(N)cc2S(=O)(=O)O)c(S(=O)(=O)O)c1 | 0.863% [at 0.29 µM, hits give high values] (inactive) | – |
| CC(C)C(=O)c1ccccc1 | – | inactive |
| C=CC(C)(O)CC/C=C(\C)CC (centres undefined) | – | inactive |
| C=C(C)C(=O)OC | – | inactive |
| O=S1(=O)CCCC1 | – | inactive |
| CO/N=C(/C(=O)N[C@@H]1C(=O)N2C(C(=O)O)=C(Cn3nnc(C)n3)CS[C@H]12)c1csc(N)n1 | – | inactive |
| NC(=O)NC(=O)Cc1ccccc1 | – | inactive |
| C=C(C)[C@@H]1CC[C@@H](C)C[C@@H]1O | – | inactive |
| OC[C@@H](O)[C@H](O)[C@@H](O)[C@@H](O)CO | – | inactive |
| CCC(C)(CCC(C)C)C(=O)[O-].CCC(C)(CCC(C)C)C(=O)[O-].[Zn+2] (centres undefined) | – | inactive |
| O=C(COCCOCCOCC(=O)Nc1c(I)cc(I)c(C(=O)O)c1I)Nc1c(I)cc(I)c(C(=O)O)c1I | – | inactive |
| CN=C(NC#N)NCCSCc1csc(N=C(N)N)n1 | – | inactive |
| C=C[Si](C)(C)O[Si](C)(C)C=C | – | inactive |
| NC(=O)C1(N2CCCCC2)CCN(CCCC(=O)c2ccc(F)cc2)CC1 | – | inactive |
| O=S(=O)(O)CCO | – | inactive |
| CCN(CC)C(=O)C1CN2CCc3cc(OC)c(OC)cc3C2CC1OC(C)=O (centres undefined) | – | inactive |
| CC(=O)OC(C)(C)Cc1ccccc1 | – | inactive |
| O=c1[nH]c(=O)c2[nH]c(=O)[nH]c2[nH]1 | -15.6% [at 6.97 µM, hits give high values] (inactive) | – |
| N#CCCOCCOCCC#N | – | inactive |

| Structure (SMILES) | activity change | Potency |
| --- | --- | --- |
| Cc1cccc(C(=O)O)c1[N+](=O)[O-] | – | inactive |
| C=CCOc1c(Br)cc(C(C)(C)c2cc(Br)c(OCC=C)c(Br)c2)cc1Br | – | inactive |
| CCCCCCCCOC(C)=O | – | inactive |
| CCC1Nc2cc(Cl)c(S(N)(=O)=O)cc2S(=O)(=O)N1 (centres undefined) | – | inactive |
| C=CCOCC(CO)(COCC=C)COCC=C | – | inactive |
| C=CCOCC(O)CCl (centres undefined) | – | inactive |
| O=C1OC(=O)c2cc(Oc3ccc4c(c3)C(=O)OC4=O)ccc21 | – | inactive |
| Cc1cc(O)c2c(c1)C(=O)c1cccc(O)c1C2=O | – | inactive |
| CO[Si](CCCS)(OC)OC | – | inactive |
| CCCCC(CC)COC(=O)c1ccccc1 (centres undefined) | – | inactive |
| CC(C)SCc1ccco1 | – | inactive |
| CCNC(=O)NCCCOc1cccc(CN2CCCCC2)c1 | – | inactive |
| CCOC(=O)CC#N | – | inactive |
| CCC(=O)c1ccc(O)cc1 | – | inactive |
| CCCCCC1CCCC(=O)O1 (centres undefined) | – | inactive |
| Cc1cc(C)cc([N+](=O)[O-])c1 | – | inactive |
| CCC(C)N (centres undefined) | – | inactive |
| CC(C)c1ccccc1O | – | inactive |
